Bioassay records (PubChem)
This excerpt belongs to a sample that is enriched for hits.
TDP1 cell noCPT – qHTS for Inhibitors of human tyrosyl-DNA phosphodiesterase 1 (TDP1): qHTS in cells in absence of CPT | DT40 Tdp1-/- hTDP1 cells, no CPT, ATP luminescence, 48 h | Potency, µM (top dose mostly 46.2 µM), inactives show at the highest dose activity change, negative = growth inhibition, most hits filed as inhibitors | hit rate 15% among 420,000; note: potency is the fitted concentration of half-maximal effect; nearly all actives have a fitted effect of over 55% in size
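No-CPT arm: Tdp1-/-;hTDP1 DT40 cells (400/well) plus compounds, incubated ≥48 hr at 37 °C. Readout CellTiter-Glo luminescence.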
IL-1B inflam inh – qHTS for Inhibitors of Inflammasome Signaling: IL-1-beta AlphaLISA Primary Screen; THP-1 LPS/ATP IL-1B secretion, AlphaLISA, 16 h; stronger effect = lower value; activity change, % at 57.5 µM; hit rate 4.7% among 360,000; AID 743279, 2014; in the data active = activity change below about -50%; inconclusive = mostly about -30% to -49%
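Secreted IL-1B measured by AlphaLISA bead assay after 16 h compound exposure of THP-1 cells; compounds (final up to 57.5 uM) added 1 h before LPS (250 ng/mL) and ATP (1.25 mM) stimulation; lower signal means less secretion.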
HT1080 IDH1KD tx – qHTS for induction of synthetic lethality in tumor cells producing 2HG: qHTS for the HT-1080-IDH1KD cell line; hit rate 2% among 360,000; HT-1080 IDH1 knockdown viability, ATP luminescence, 48 h; AID 686971, 2013; Potency, µM (highest dose often 46.1 µM), for the others: at the top dose activity, negative = toxicity, actives largely listed as cytotoxic;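 note: potency is the fitted concentration of half-maximal effect; 0% = DMSO wells and -100% = cell-free medium wells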
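Luminescent ATP read-out (CellTiter-Glo, 10 min at room temperature) after 48 h compound exposure at 37 °C gave viability of IDH1-knockdown HT-1080 cells. Activity was normalised to DMSO and cell-free wells, then fitted as concentration-response curves.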
HT1080NT lethal – qHTS for induction of synthetic lethality in tumor cells producing 2HG: qHTS for the HT-1080-NT fibrosarcoma cell line; HT-1080-NT fibrosarcoma viability, CellTiter-Glo ATP luminescence, 48 h; Potency, µM (highest dose often 46.1 µM), for the others: top-dose activity, negative = less viability, hits mostly cytotoxic; hit rate 1.6% among 360,000;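 note: NT is the 2HG producing partner of a matched IDH1 knockdown line; potency is the fitted concentration of half-maximal effect; 0% = DMSO-treated cells and -100% = media-only wells without cells; nearly all actives have a fitted effect of over 55% in size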
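Compounds were tested in concentration-response format on HT-1080-NT cells for 48 hours at 37 degrees C. Cell viability came from CellTiter-Glo luminescence; curves were classified by r2, response magnitude and activity.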
TDP1 cell CPT – qHTS for Inhibitors of human tyrosyl-DNA phosphodiesterase 1 (TDP1): qHTS in cells in presence of CPT | chicken DT40 Tdp1-/-;hTDP1 cells + 20 nM CPT, ATP luminescence, 48 h | Potency, µM (series often up to 46.2 µM), for inactives: at the highest dose activity change, negative = growth inhibition, most hits filed as inhibitors | hit rate 12% among 420,000 | AID 686979, 2013; note: potency is the fitted concentration of half-maximal effect; nearly all actives have a fitted effect of over 55% in size
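Cell growth measured by CellTiter-Glo luminescence after a minimum 48 h, 37 C compound exposure with 20 nM CPT in Tdp1-knockout DT40 cells stably expressing hTDP1, seeded 400/well; qHTS titration format.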
ALOX12 inh – Primary qHTS assay for inhibitors of human arachidonate 12S-lipoxygenase (ALOX12): Round 2; Polyunsaturated fatty acid lipoxygenase ALOX12 (Homo sapiens), P18054; purified 12hLO, xylenol orange hydroperoxide absorbance; Potency, µM (highest dose often 108 µM), without a hit: top-dose activity change, negative = inhibition, usual class: inhibitors; hit rate 1.1% among 580,000; note: potency is the fitted concentration of half-maximal effect
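Hydroperoxide product was detected by ferrous iron/xylenol orange as the 573 to 405 nm absorbance ratio. Arachidonic acid at 40 uM (final) was turned over for 30 min at room temperature by 150 nM human 12hLO, pH 7.0 Hepes buffer, after 15 min compound preincubation.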
* hit, by the source's call; ? = inconclusive; . = no result shown; ! = a repeat was not active; [ ] = dose if it differs, or a comment. Unless noted, calls come from the whole dose curve; as a rule, active = well fitted curve in the direction sought with a large enough effect; inconclusive = small, poorly fitted or top-dose-only effect, or another doubt; inactive = no such curve, though single readings can be large; an effect the other way counts as inactive or inconclusive. Unless noted, % is set by controls: 0 for no effect and ±100 for the full control effect.

SMILES	TDP1 cell noCPT	IL-1B inflam inh	HT1080 IDH1KD tx	HT1080NT lethal	TDP1 cell CPT	ALOX12 inh
Cc1cccc(NC(=S)NNC(=O)c2ccccc2Br)c1	?	9	-1%	1%	?	-14%
CCCCN(Cc1cc2ccccc2[nH]c1=O)S(=O)(=O)c1ccc(C)cc1	23µM*	-12	-12%	-9%	?	312%
COc1ccc(NC(=O)CN(c2ccc(C(C)C)cc2)S(=O)(=O)c2c(C)noc2C)cc1OC	?	19	2%	-3%	?	1%
Cc1noc(C)c1CN(C(=S)NC(C)C)c1ccccc1	-21%	36	18%	13%	17%	-13%
CCc1ccc(NC(=O)Cn2nc3c(cc2=O)CC(C)CC3)cc1 (centres undefined)	.	.	.	.	.	-4%
CCCCN(CCCC)CCCNC(=O)c1cc(-c2ccc(Cl)s2)nc2ccccc12	15µM*	.	.	.	13µM*	?
CC1CCN(CC(CS(=O)(=O)c2ccc([N+](=O)[O-])cc2)N2CCC(C)CC2)CC1 (centres undefined)	2.3µM*	-76*	5%	-3%	2.1µM*	-23%
Cn1ncc(Cl)c1C(=O)NCc1ccc2c(c1)OCO2	?	36	-9%	-1%	?	2%
C=CCN(c1ccccc1)S(=O)(=O)c1cccc(C(=O)NC2CCN(Cc3ccccc3)CC2)c1	18µM*	-54*	-15%	-5%	13µM*	-22%
COc1ccc2c(c1)OC/C(=C/c1ccc(O)c(O)c1)C2=O	2.6µM*	.	.	.	3.3µM*	.
CC(=O)NC(=S)Nc1ccc(NC(=O)COc2ccc(Cl)cc2Cl)cc1	6.5µM*	?	?	?	?	0%
CCN1CCN(Cc2ccc(NC(=O)c3ccc(C)c(/C=C/c4cnc(Nc5cc(N6CCNCC6)nc(C)n5)cn4)c3)cc2C(F)(F)F)CC1	15µM*	-100*	18µM*!	?	3.3µM*	.
O=S(=O)(O)NCCCO	.	.	.	.	.	6%
COc1ccc(OCC(=O)Nc2nc3cc4c(cc3s2)OCCO4)cc1	-8%	-3	9%	4%	3%	?
O=C(Nc1ccc(F)cc1)N1CCCN(c2ccc(C(F)(F)F)cn2)CC1	?	-14	?	-17%	?	?
COC(=O)N(C)C[C@@H]1OCc2ccccc2-c2c(n(C)c3ccccc23)C(=O)N([C@H](C)CO)C[C@@H]1C	26µM*	-23	-5%	-8%	?	2%
Cc1cc(C)c(C)c(S(=O)(=O)N(C)C2CCN(C)CC2)c1C	16µM*	-18	-14%	-1%	23µM*	-27%
CCC(=O)N1CCN(c2nc3c(s2)CN(C(=O)CC)CC3)CC1	.	.	.	.	.	8%
CC(=O)Nc1cccc(C(=O)NC2CCCN(c3cc(-c4ccc(Cl)cc4)[nH]n3)C2)c1 (centres undefined)	.	.	.	.	.	5%
O=C(Nc1cnn(Cc2ccc(F)cc2)c1)C(c1ccccc1)c1ccccc1	21µM*	-6	?	?	?	0%
Cc1ccc(SCc2cc(=O)[nH]c(Nc3nc(C)c4ccccc4n3)n2)cc1	?	-7	-13%	-19%	12µM*	?
CCCCOc1ccc(NC(=O)C(=O)NCCCn2ccnc2)cc1	18µM*	10	10%	-1%	?	17%
O=C(Nc1cccc2ncccc12)c1ccc(-c2ccc(Br)cc2)o1	23µM*	59	?	?	18µM*	?
